High-throughput results from PubChem BioAssay.
This is a sample that favours compounds with a hit; in the whole collection about 3.1% have one here.
DRD3 antagonist – D3 dopamine receptor (human) antagonism | D3R cells, DiscoveRx beta-arrestin luminescence, antagonist mode; hits give low values | AID 652054 | P35462 | actives 2.5% (n = 360,000) | max response, negative = inhibition, %; in the data active means max response below about -50%; inconclusive means no clear call, values can overlap the other calls
Target sequence (P35462 whole entry, looked up): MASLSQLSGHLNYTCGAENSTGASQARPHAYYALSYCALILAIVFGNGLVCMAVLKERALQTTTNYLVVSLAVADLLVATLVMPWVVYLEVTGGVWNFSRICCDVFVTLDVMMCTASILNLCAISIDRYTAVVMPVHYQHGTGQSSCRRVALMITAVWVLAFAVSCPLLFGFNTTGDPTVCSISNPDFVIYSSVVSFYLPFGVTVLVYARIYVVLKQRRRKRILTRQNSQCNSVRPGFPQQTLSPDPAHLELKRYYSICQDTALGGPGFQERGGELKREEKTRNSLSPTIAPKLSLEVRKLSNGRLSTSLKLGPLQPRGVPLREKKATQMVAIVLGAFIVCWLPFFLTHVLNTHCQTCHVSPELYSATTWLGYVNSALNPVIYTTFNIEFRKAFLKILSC
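Cells plated overnight at 1500 cells/well, then exposed to library compounds with dopamine controls for 90 minutes at 37 degrees C. DiscoveRx reagent added for 30–60 minutes at room temperature; luminescence read, quantitative HTS format.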
uPA generation – blocks generation of uPA at the cell surface; cell surface uPA generation assay, qHTS; Potency, µM (doses to about 38.3 µM), actives largely listed as inhibitors; actives 0.31% (n = 330,000); AID 540303; active means well fitted inhibition curve with a large enough effect; inconclusive means small, poorly fitted or top-dose-only effect; inactive means no such curve, though single readings can be large or run the other way; tested in mouse RAW 264.7 cells; further: nearly all actives have a fitted effect of over 55% in size
DRD3 agonist – activates the human D3 dopamine receptor; D3R DiscoveRx beta-arrestin cells, luminescence, 90 min; max activation, %; actives 0.58% (n = 410,000); AID 652048; in the data active means max activation above about 30%
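Agonist mode: compounds and dopamine controls were applied to plated cells for 90 min at 37 degrees C after an overnight attachment at 1500 cells/well. Luminescent read-out followed 30 - 60 minutes at room temperature with DiscoveRx detection reagent.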
RGS4 inhibitor – inhibitors of human regulator of G protein signaling 4; P49798; Transcreener GDP fluorescence polarization, RGS4-accelerated GTP hydrolysis; Potency, µM (top dose mostly 114 µM), actives largely listed as inhibitors; actives 0.039% (n = 390,000); active means well fitted inhibition curve with a large enough effect; inconclusive means small, poorly fitted or top-dose-only effect; inactive means no such curve, though single readings can be large or run the other way; further: nearly all actives have a fitted effect of over 75% in size
Target sequence (P49798 whole entry, looked up): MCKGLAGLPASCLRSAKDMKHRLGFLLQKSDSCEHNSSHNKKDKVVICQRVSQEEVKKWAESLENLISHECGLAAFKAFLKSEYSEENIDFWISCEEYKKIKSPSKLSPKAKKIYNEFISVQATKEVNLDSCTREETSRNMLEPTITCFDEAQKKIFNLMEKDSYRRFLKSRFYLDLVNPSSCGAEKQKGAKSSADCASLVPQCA
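MLSMR compounds (23 nl, pin-transferred) preincubated 10 min at room temperature with a 500nM (2x) first reagent, then RGS4 at 900nM (2x) plus Transcreener GDP mix added; fluorescence polarization (620/688 nm) read before and after 90 min at 30 °C.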
Of the large screens only hits and unclear results are named; the others gave an inactive call; ! = repeats disagree.

CCN(CC)C(=O)N1c2ccccc2C=Cc2ccccc21	none
COc1cc([N+](=O)[O-])ccc1NC(=O)NCC1CCN(Cc2ccc(Cl)cc2)CC1	DRD3 antagonist -72.5
O=C(/C=C/c1ccc([N+](=O)[O-])s1)N1CCCC1	uPA generation 11µM
Cc1cccc(-c2cc(C(=O)O)c3c(-c4ccc(F)cc4)[nH]nc3n2)c1	none (no result: DRD3 antagonist, uPA generation)
CCCC(C)NC(=O)c1cccc(Oc2ccccc2)c1 (configuration not stated)	none
Fc1ccc(-c2cc3ncc4c(n3n2)-c2cc(Cl)ccc2OC4)cc1	none (no result: DRD3 antagonist, uPA generation)
Cc1ccsc1C(=O)N1CCC1(C)C(=O)NS(=O)(=O)c1ccccc1 (configuration not stated)	none (no result: uPA generation, RGS4 inhibitor)
CC(C)NC(=O)Cn1c(=O)nc(-c2ccccc2)c2ccccc21	none (no result: DRD3 antagonist, uPA generation)
COc1cc(OC)nc(Nc2nc(C(N)c3ccccc3)cs2)n1 (configuration not stated)	none (no result: uPA generation, RGS4 inhibitor)
O=C(N1CCN(Cc2ccc3c(c2)OCO3)CC1)C12CC3CC(CC(C3)C1)C2	DRD3 antagonist -64
CCc1nc2ccccc2c(C(=O)OCC(=O)Nc2cccc(S(=O)(=O)NC3=NCCCCC3)c2)c1C	DRD3 agonist 45
COc1ccc([C@H]2CC(=O)C[C@@H](CCn3cc(CCc4ccccc4)nn3)O2)cc1	none (no result: uPA generation, RGS4 inhibitor)
CC(=O)Nc1ccc2c(c1)Cc1cc(N3C(=O)C=CC3=O)ccc1-2	DRD3 antagonist -64, RGS4 inhibitor inconclusive
CC(C)n1c(NCc2nc3ccccc3n2C)nc2ccccc21	DRD3 antagonist -93
Cc1ccc(C(=O)CSc2nc(C)cc(=O)[nH]2)cc1	RGS4 inhibitor inconclusive
Cc1ccc(S(=O)(=O)/C=C/C#N)cc1	RGS4 inhibitor 6µM (no result: DRD3 antagonist, uPA generation, DRD3 agonist)
Cc1cc2c(cc1NC(=O)c1ccccc1C)n(C)c(=O)c(=O)n2C	none (no result: DRD3 antagonist, uPA generation)
COc1ccc(OCC(=O)Nc2cc(OC)ccc2N2CCCCC2)cc1	DRD3 agonist 36
Cc1cc(C)n(CC(=O)c2cccc([N+](=O)[O-])c2)n1	DRD3 antagonist -57.5
COc1ccc(Br)cc1[C@H]1[C@@H]2C=CCC[C@@]2(C)C(=O)N1Cc1ccccc1	DRD3 antagonist -55
N#Cc1ccc(NC(=O)CN2CCN(c3ccccn3)CC2)cc1	DRD3 agonist 49
CN(C(=O)OCc1ccccc1)C(CC(N)=O)C(=O)O (configuration not stated)	DRD3 antagonist -98.7
O=S(=O)(c1ccc2c(c1)CCC2)N1CCN(c2nc(-c3ccccc3)nc3ccccc23)CC1	none (no result: DRD3 antagonist, uPA generation, DRD3 agonist)
CCCCN(C=O)c1c(CC)nc2c(OCc3ccc(Cl)cc3Cl)cccn12	DRD3 antagonist -56.9 (no result: uPA generation, RGS4 inhibitor)
C[S+](C)CCC(N)C(=O)O (configuration not stated)	none (no result: DRD3 antagonist, uPA generation, RGS4 inhibitor)
COCC(N)(c1ccccc1)c1nc2ccccc2n1C (configuration not stated)	DRD3 antagonist -89
CCOC(=O)C1CCN(CCC(=O)Nc2ccc(Br)cc2)CC1	none
COc1cc([N+](=O)[O-])cc(/C=N/NC(=O)C(C)Nc2ccccc2C)c1O (configuration not stated)	DRD3 antagonist -98.3
Cc1sc2nc(C3CC3)nc(SCC(=O)N3c4ccccc4CC3C)c2c1C (configuration not stated)	DRD3 agonist 42 (no result: uPA generation)
C(CNC1C2CC3CC(C2)CC1C3)CN1CCOCC1 (configuration not stated)	none
O=C(N/N=C\c1cn(-c2ccccc2)nc1-c1ccccc1)c1ccc(Br)o1	none
Fc1ccc(-n2nnnc2-c2cnc(-c3cccs3)nc2C(F)(F)F)cc1	DRD3 agonist 44
O=C(COc1ccccc1F)Nc1nnc(SCc2cc(=O)n3ccccc3n2)s1	none (no result: DRD3 antagonist, uPA generation)
CN(C(=O)COn1nnc2ccc(S(=O)(=O)N3CCOCC3)cc21)c1ccccc1	none
O=C1c2ccccc2C(=O)N1CCc1c(-c2ccccc2)[nH]c2ccccc12	DRD3 agonist 32.9
Cc1cc(C)n(-c2nc3ccccc3nc2Nc2ccc(N(C)C)cc2)n1	none (no result: DRD3 antagonist, uPA generation)
c1ccc(COc2ccc(OCCCN3CCCCC3)cc2)cc1	DRD3 antagonist -79.9
COc1ccc(NC(=O)c2csc3c2CCCCC3)cc1	none (no result: DRD3 antagonist, uPA generation)
CC(NC(=O)c1cc(COc2ccc(-n3cncn3)cc2)on1)c1ccc(F)cc1 (configuration not stated)	none (no result: uPA generation, RGS4 inhibitor)
O=C(c1nnsc1S(=O)c1ccc(Cl)cc1)N1CCOCC1 (configuration not stated)	DRD3 antagonist -51, RGS4 inhibitor inconclusive
Nc1cc2c(cc1C(=O)c1ccccc1)OCCO2	DRD3 antagonist -60.1
COc1cc(OC)c2c(-c3ccccc3)cc(=O)oc2c1C(CCN1CCOCC1)c1ccc(N(C)C)cc1 (configuration not stated)	uPA generation inconclusive
Cc1ccc(C)c(NC(=O)CN(C)C(=O)c2ccc(-n3cncn3)c([N+](=O)[O-])c2)c1	none
COc1ccc(/C=C/c2ccccc2)cc1[C@H]1[C@@H]2C=CCC[C@@]2(C)C(=O)N1Cc1ccccc1	DRD3 antagonist -66, uPA generation inconclusive
C=CCc1cc(C)ccc1OCC(O)CN1CCN(c2ccccc2)CC1 (configuration not stated)	DRD3 agonist 75
CC(=O)c1ccc(NC(=O)CN2CCN(c3ncccn3)CC2)cc1	DRD3 agonist 70
COc1ccc(C(O)(CCN2CCCCC2)C2CCCCC2)cc1 (configuration not stated)	DRD3 antagonist -52.5
CCOc1cc(/C=C(\C#N)C(=O)Nc2ccc(OC)cc2)ccc1OCc1cc(=O)n2nc(CC)sc2n1	none (no result: DRD3 antagonist, uPA generation)
CCCc1ccc(OCC(=O)Nc2sc3c(c2C(=O)OC)CCCCC3)cc1	RGS4 inhibitor inconclusive (no result: DRD3 antagonist, uPA generation)
O=C(CN1CCN(Cc2ccccc2)CC1)NCCNc1ccc([N+](=O)[O-])cn1	none
Cc1nnc(Nc2ccc3c(c2)OCO3)c2ccccc12	DRD3 antagonist -63.2
CCN(CC)S(=O)(=O)c1ccc2c(c1)N(CC(=O)N1CCN(c3cccc(Cl)c3)CC1)C(=O)CO2	none (no result: DRD3 antagonist, uPA generation)
CC1=C(C(=O)Nc2ccc(Cl)cc2)C(c2cccs2)n2nc(SCc3cccc(C)c3)nc2N1 (configuration not stated)	none (no result: DRD3 antagonist, uPA generation)
CC1CCN(CC(=O)N2CCc3ccccc32)CC1	DRD3 antagonist -58
C/C=C(/C)C(=O)OC(C)(C)[C@@H]1Cc2c(ccc3ccc(=O)oc23)O1	DRD3 antagonist -154
Cc1ccc2nc(-c3ccc4c(c3)OCCO4)cn2c1	none
Cc1c(C(=O)NC2CCN(Cc3ccccc3)C2)oc2c(Cl)cccc12 (configuration not stated)	DRD3 antagonist -100
CC(=O)NCCNC(=O)CCCn1c(=O)[nH]c2ccsc2c1=O	none (no result: DRD3 antagonist, uPA generation)
CCSc1nnc(NC(=O)NCC(F)(F)F)s1	DRD3 antagonist -83
CCOC(=O)c1c(S(=O)(=O)N2CCCC(C(=O)NCc3ccccc3OC)C2)c(C)n(C)c1C (configuration not stated)	none (no result: DRD3 antagonist, uPA generation)
CCCCCNc1nc(N2CCCC2)c2c(c1C#N)CCN(C)C2	DRD3 antagonist -66
CCN(C(=O)CSc1nnc2ccccn12)c1c(N)n(Cc2ccccc2)c(=O)[nH]c1=O	DRD3 agonist 30.5
